# Test results: PubChem BioAssay (EPA / NIEHS)
# Values joined by “and” are separate entries in the source; they are usually repeats but may differ in a detail not shown here. Equal entries are not always repeated. Some structures have more than one record in an assay (separate samples or runs), and their calls can disagree. Active and inactive are the calls of the source. The calls were made as follows: active = hit-call score of the fitted dose curve at least 0.9, where 1 is the maximum; inactive = score below 0.9.
# Read-out: Monocyte Chemoattractant Protein-1 (MCP1), CCL2 (gene 6347)
# Experiment: BSK_BF4T_MCP1: BioMAP Diversity Plus: BF4T Assay for Monocyte Chemoattractant Protein-1 (MCP1) Biomarker Activity (AID 2284259)
# Conditions: primary human bronchial epithelial cells with fibroblasts
# Experimental: BSK_BF4T is a cell-based, multiplexed-readout assay that uses bronchial epithelial cells and dermal fibroblasts, a human vascular primary cell, with measurements taken at 24 hours after chemical dosing in a microplate: 96-well plate.BSK_BF4T_MCP1 is an assay component measured in the BSK_BF4T assay. It measures MCP-1 antibody related to regulation of gene expression using ELISA technology.Data from the assay component BSK_BF4T_MCP1 was analyzed at the endpoint, BSK_BF4T_MCP1, in the positive analysis fitting direction relative to DMSO as the negative control and baseline of activity. Using a type of binding reporter, gain or loss-of-signal activity can be used to understand protein changes. To generalize the intended target to other relatable targets, this assay endpoint is annotated to the 'cytokine' intended target family, where the subfamily is 'chemotactic factor'.
# The levels of cell surface (or secreted, indicated by the prefix "s") biomarker endpoints were measured by ELISA. Overt cytotoxicity to cells in confluent adherent cultures (all systems other than the BT system) was assessed by measuring total protein levels using sulforhodamine B (SRB) staining in parallel cultures at the time of biomarker measurements, indicated as SRB endpoints. For proliferation assays for adherent cell types, individual cell types are cultured at sub-confluence and relative cell numbers quantified by SRB staining at time points optimized for each system (48 h: 3C and CASM3C systems; 72 h: BT and HDF3CGF systems; 96 h: SAg system). SRB was performed by staining cells with 0.1% SRB after fixation with 10% TCA and reading wells at 560 nm.Viability and proliferation of PBMC (T cells) was quantified by Alamar Blue reduction for the SAg and BT systems. For PBMC viability (referred to as PBMC Cytotoxicity within the assay endpoint names), cells were plated (75,000/well in a 96-well plate) and then chemical samples added for 1 h before addition of activators, SEB and TSST-1 (20 ng/mL final concentration each). Cells were incubated for 90 h. Then, Alamar Blue (20 uL/well) (Invitrogen, Cat DAL1100) was added for 6 h, and the plates were read with a fluorescence microplate reader at 546/580 nm (excitation/emission). For PBMC proliferation, cells were plated and activated as above but incubated for only 16 h prior to addition of Alamar Blue. Plates were read after 6 h.
SMILES,outcome,AC50
CC(O)C(F)(F)C(F)(F)F (stereo not given),inactive,–
O=C(O)C=CC(F)(C(F)(F)F)C(F)(F)F,inactive,–
COC(=O)C(F)(F)C(F)(F)OC(F)(C(F)(F)F)C(F)(F)OC(F)=C(F)F (stereo not given),inactive,5.24 µM (active)
OCC(F)(F)OC(F)(F)C(F)(F)OC(F)(F)CO,inactive,–
OCC(F)(F)OC(F)(F)C(F)(F)OC(F)(F)C(F)(F)OC(F)(F)F,–,44.8 µM (active) and 22.6 µM (active)
NC(=O)C(F)(F)C(F)(F)F,inactive,–
FC(F)(F)C(F)(C(F)(F)F)C(F)(F)C(F)(F)CC1CO1 (stereo not given),inactive,–
O=C(O)C(F)(F)C(F)(F)C(=O)O,inactive,–
O=C(O)C(F)(F)OC(F)(F)C(F)(F)OC(F)(F)C(=O)O,inactive,–
O=C(O)C(F)(F)OC(F)(F)C(F)(F)OC(F)(F)F,inactive,–
OCC(F)(F)OC(F)(F)C(F)(F)OC(F)(F)C(F)(F)OC(F)(F)CO,–,17.9 µM (active) and 22.2 µM (active)
C=CC(=O)OCC(F)(F)C(F)F,inactive,–
O=S(=O)(F)C(F)(F)C(F)(F)C(F)(F)C(F)(F)C(F)(F)C(F)(F)C(F)(F)C(F)(F)F,inactive,–
O=C(O)C(F)(OC(F)(F)C(F)(F)C(F)(F)F)C(F)(F)F (stereo not given),inactive,–
